This is part of a sample that, as a whole, favours compounds with a hit. Of some 83,000 tested, about 20% had one in any assay.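 Percent growth is the endpoint: 0 to 100 indicates growth inhibition (40 means 60% inhibition), 0 means no net growth, and negative values indicate cell death.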 Values without a mark were called inactive. Calls of active or inactive are those of the source. How the source made its calls: active means growth percent below 10; inactive means the rest.
test system: LOX IMVI melanoma; test: NCI-60 one-dose screen, 48 h (100 = growth as untreated, 0 = no growth, -100 = all killed); details: 10 µM unless noted

Row | SMILES | growth
1 | O=C1Nc2ccccc2/C1=C/c1cccn1CCCCn1c2ccccc2c(=O)c2ccccc21 | 82.5%
2 | O=C1/C(=C/c2ccccc2Br)COc2ccc(O)cc21 | 18.8%
3 | O=S(=O)(Nc1ccc(Cl)c(C(F)(F)F)c1)c1ccc(-c2cnc(C3CC3)o2)cc1 | 32.9%
4 | Cc1cc(=O)oc2cc(OCc3nn4c(Nc5nc6ccccc6s5)c(-c5ccccc5)nc4s3)ccc12 | 95.8%
5 | COC(=O)c1c(C)c2n(c1C)C(=O)C(c1ccccc1)=C2 | 73.8%
6 | C#CCOC(=O)/C=C/c1cn(-c2ccccc2)nc1-c1ccc(OC)cc1 | 83.6%
7 | Cc1c2cnccc2c(C)c2c1c1cc(C#N)ccc1n2C | -35.6% (active)
8 | COC(=O)c1cc(N=C2NC(=O)/C(=C/C=C/c3ccccc3)S2)ccc1O | 40.1%
9 | Cc1ccc2c(Cn3cc(CSc4nc5ccccc5o4)nn3)cc(=O)oc2c1 | 96.9%
10 | O=C(CSc1nnc(-c2cnccn2)n1-c1ccccc1)c1ccc(Cl)cc1 | 108%
11 | NS(=O)(=O)c1ccccc1NC(=O)Nc1nc2ccccc2s1 | 91.8%
12 | CCOC(=O)C1=C(N)Oc2c(sc3c(F)cccc23)C1c1ccc(O)cc1 (configuration not stated) | 36.4%
13 | COc1ccc(/C=C/C(=O)c2ccc(Nc3ccnc4cc(Cl)ccc34)cc2)cc1 | 89.8%
14 | Cc1cc(S(=O)(=O)/N=C(\N)n2nc(C)c(C)c2C)c(SCc2ccccc2)cc1Cl | 66.9%
15 | COc1ccc(/C=C(\C#N)n2nnc3cc(Cl)ccc32)cc1 | -45.7% (active)
16 | CSc1nnc(-c2cc3c([nH]c4ccccc43)c(-c3cccc(O)c3)n2)n1-c1ccccc1 | 33.1%
17 | O=C(O)c1ccc(-n2cc(/C=N/Nc3ccccc3)c(-c3ccc(F)cc3F)n2)cc1 | 18.5%
18 | O=C(/C=C/c1cccc(Cl)c1)c1ccc(Nc2nc(Nc3ccc(F)cc3)nc(Nc3ccc(Cl)cc3)n2)cc1 | 104%
19 | NC(=O)c1cccc(-n2ccc3cc(NC(=O)c4ccc(N5CCOCC5)c(C(F)(F)F)c4)ccc32)n1 | 64.4%

Row | SMILES | growth
20 | CCn1cc(C(=O)NNC(=S)Nc2ccc(C)cc2)c(=O)c2ccc(C)nc21 | 95.1%
21 | CC(C)(Sc1cc(C(C)(C)C)c(OC(=O)CCCC(=O)O)c(C(C)(C)C)c1)Sc1cc(C(C)(C)C)c(OC(=O)CCCC(=O)O)c(C(C)(C)C)c1 | 27.1%
22 | O=C(O)c1cn(C2CC2)c2cc(N3CCN(C(=O)N(c4ccccc4)c4nc(-c5ccccc5)cs4)CC3)c(F)cc2c1=O | -23.6% (active)
23 | Cc1cccc(/C=C/c2c(C(=O)/C=C/c3ccccc3)c(C)nc3ccccc23)c1 | -86.1% (active)
24 | O=C(CSc1oc(-c2ccccc2)nc1S(=O)(=O)c1ccccc1)Nc1ccc(F)cc1 | 94%
25 | O=C(/C=C/c1ccccc1)Nc1ncc(Cc2ccccc2Cl)s1 | 21.3%
26 | O=C(Nc1cccc(Cl)c1)Nc1cccc(Cn2c(=O)[nH]c3ccc(Oc4ncccn4)cc3c2=O)c1 | 49.7%
27 | Cc1ccc2c(c1)=C/C(=C\c1cc(-c3ccccc3)oc1O)C(=O)N=2 | 94.4%
28 | c1ccc(Cn2cc3c(c2)-c2oncc2CC3)cc1 | 45.5%
29 | CCN(CC)c1ccc(\C=N/N=C(N)/C(N)=N\N=C/c2ccc(N(CC)CC)cc2)cc1 | 101%
30 | Nc1ncc(-c2ccc3ncnc(Nc4cccc(Cl)c4)c3c2)cn1 | 44.8%
31 | c1ccc([P+](c2ccccc2)(c2ccccc2)c2ccc3c4ccc([P+](c5ccccc5)(c5ccccc5)c5ccccc5)c5cccc(c6cccc2c63)c54)cc1 | 3.08% (active)
32 | Cc1ccc(NC(=O)Cn2cc(CN3CCN(c4ccnc5cc(Cl)ccc45)CC3)nn2)cc1 | 82.4%
33 | O=C(Nc1nc(-c2ccc(Cl)cc2)nc2c1sc(=S)n2-c1ccccc1)C(F)(F)F | -20.4% (active)
34 | COCCn1cc(-c2csc(-c3cn(C)c4ccc(Br)cc34)n2)c2cccnc21 | -55.1% (active)
35 | C#CCOc1ccc2ncnc(Nc3ccc(NC(=O)C=C)cc3)c2c1 | -82.6% (active)
36 | Cn1cc(-c2csc(-c3c[nH]c4ccc(Br)cc34)n2)c2ccnc(Cl)c21 | 26.2%
37 | Nc1ncnc2c1c(-c1cccc(Cl)c1)nn2CC(=O)N1CCOCC1 | 103%

From PubChem BioAssay (NCI)
